The values that follow come from PubChem BioAssay (EPA / NIEHS).

Read-out in assay [1]: solute carrier (SLCO1B1), SLCO1B1 (gene 10599)
Put plainly: LTEA_HepaRG_SLCO1B1: Life Technologies and Expression Analysis (LTEA) Assay for solute carrier (SLCO1B1) using HepaRG (AID 2283530). The following applies: mRNA level, 48 h; actives raise or lower the signal. An outline of the steps: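 HepaRG, serum-free induction medium, 48 h dosing, 8-pt half-log from 100 uM, 0.5% DMSO vehicle, duplicates. Readout: SLCO1B1 mRNA, qRT-PCR, ACTB/GAPDH/POLR2A normalization; up or down fit vs DMSO.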

Read-out in assay [2]: sulfotransferase 2A1 (SULT2A1), SULT2A1 (gene 6822)
Description: LTEA_HepaRG_SULT2A1: Life Technologies and Expression Analysis (LTEA) Assay for sulfotransferase 2A1 (SULT2A1) using HepaRG (AID 2283531). The note with it: mRNA level, 48 h; actives raise or lower the signal. In a few lines:
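Transcript levels of SULT2A1, quantified by qRT-PCR and normalized to three housekeeping genes, serve as the readout. Human HepaRG cultures receive test chemicals for 48 h at up to 100 uM in half-log steps, with 0.5% DMSO vehicle.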

Read-out in assay [3]: Transforming Growth Factor (TGFA), TGFA (gene 7039)
Description: LTEA_HepaRG_TGFA: Life Technologies and Expression Analysis (LTEA) Assay for Transforming Growth Factor (TGFA) using HepaRG (AID 2283532). The following applies: mRNA level, 48 h; actives raise or lower the signal. An outline of the steps: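 Differentiated HepaRG cells exposed 48 hours in serum-free induction medium, 0.5% DMSO vehicle, 8-point half-log series from 100 uM, in duplicate. TGFA mRNA by TaqMan qRT-PCR, normalised to ACTB, GAPDH, POLR2A; bidirectional fit versus DMSO.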

Read-out in assay [4]: Transforming Growth Factor (TGFB1), TGFB1 (gene 7040)
Description: LTEA_HepaRG_TGFB1: Life Technologies and Expression Analysis (LTEA) Assay for Transforming Growth Factor (TGFB1) Transporter using HepaRG (AID 2283533). The note with it: mRNA level, 48 h; actives raise or lower the signal. In a few lines: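 HepaRG, 48 h post-plating, switched to serum-free induction medium; chemicals 100 uM top, half-log, 8 pts, 0.5% DMSO, dup; 48 h exposure; RNA → Fluidigm TaqMan qRT-PCR; norm ACTB/GAPDH/POLR2A; bidirectional fit vs DMSO.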

Read-out in another assay: TIMP1, TIMP1 (gene 7076)
Put plainly: LTEA_HepaRG_TIMP1: Life Technologies and Expression Analysis (LTEA) Assay for TIMP1 using HepaRG (AID 2283534). The following applies: mRNA level, 48 h; actives raise or lower the signal. In a few lines: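 Readout is TIMP1 mRNA level measured by qRT-PCR and normalized to three housekeeping genes. Human HepaRG cells were treated for 48 h in duplicate at eight concentrations up to 100 uM (0.5% DMSO); gain or loss fitted against DMSO.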

Read-out in assay [5]: Tumor necrosis factor receptor 1 (TNFRSF1A), TNFRSF1A (gene 7132)
Put plainly: LTEA_HepaRG_TNFRSF1A: Life Technologies and Expression Analysis (LTEA) Assay for Tumor necrosis factor receptor 1 (TNFRSF1A) using HepaRG (AID 2283535). The following applies: mRNA level, 48 h; actives raise or lower the signal. In a few lines: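 Read-out is TNFRSF1A transcript level by TaqMan qRT-PCR, normalized to three housekeeping genes, scored as gain or loss of signal versus 0.5% DMSO. Human HepaRG cells received test chemicals for 48 h at up to 100 uM (half-log series).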

Read-out in assay [6]: Thyroid Hormone Responsive (THRSP), THRSP (gene 7069)
Put plainly: LTEA_HepaRG_THRSP: Life Technologies and Expression Analysis (LTEA) Assay for Thyroid Hormone Responsive (THRSP) using HepaRG (AID 2283536). The note with it: mRNA level, 48 h; actives raise or lower the signal. In a few lines:
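Differentiated HepaRG cells treated 48 h in serum-free induction medium with 8 half-log concentrations up to 100 uM (0.5% DMSO), duplicates. THRSP mRNA by TaqMan qRT-PCR normalised to ACTB, GAPDH, POLR2A; bidirectional fit versus DMSO.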

Read-out in assay [7]: Cellular tumor antigen p53 (Homo sapiens) (UniProt P04637)
Description: LTEA_HepaRG_TP53: Life Technologies and Expression Analysis (LTEA) Assay for Tumor Protein P53 (TP53) using HepaRG (AID 2283537). The note with it: mRNA level, 48 h; actives raise or lower the signal. In a few lines:
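Gain or loss of TP53 mRNA signal is scored relative to 0.5% DMSO after 48 h chemical treatment of HepaRG liver cells, tested in duplicate at eight half-log concentrations up to 100 uM.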

Read-out in assay [8]: UDP glucuronosyltransferase (UGT1A1), UGT1A1 (gene 54658)
Description: LTEA_HepaRG_UGT1A1: Life Technologies and Expression Analysis (LTEA) Assay for UDP glucuronosyltransferase (UGT1A1) using HepaRG (AID 2283538). The note with it: mRNA level, 48 h; actives raise or lower the signal. An outline of the steps: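 Differentiated human HepaRG cells in serum-free induction medium were exposed in duplicate for 48 h to eight half-log concentrations up to 100 uM in 0.5% DMSO. UGT1A1 mRNA was quantified by TaqMan qRT-PCR, normalized to ACTB, GAPDH and POLR2A, and fitted bidirectionally against DMSO.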

Read-out in assay [9]: UDP glucuronosyltransferase (UGT1A6), UGT1A6 (gene 54578)
Description: LTEA_HepaRG_UGT1A6: Life Technologies and Expression Analysis (LTEA) Assay for UDP glucuronosyltransferase (UGT1A6) using HepaRG (AID 2283539). The following applies: mRNA level, 48 h; actives raise or lower the signal. An outline of the steps: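 HepaRG, 48 h post-plating switch to serum-free induction medium; chemical 48 h, 100 uM top, half-log x8, duplicate, 0.5% DMSO. Phenobarbital 1mM induction control. UGT1A6 mRNA by TaqMan qRT-PCR; gain/loss fit vs DMSO.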

A short description of assay [10]: LTEA_HepaRG_LDH_cytotoxicity: Cytotoxicity Assessment in the Life Technologies and Expression Analysis (LTEA) Assay (AID 2283563; active = hit-call score of the fitted dose curve at least 0.9, where 1 is the maximum). An outline of the steps: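 Cells were thawed and plated for 48 h. Medium was then replaced with serum-free induction medium. Chemicals (8 half-log points, maximum 100 uM, 0.5% DMSO) were added in duplicate for 48 h, after which spent medium was assayed for LDH.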

Assay [11] in a line: ATG_XTT_Cytotoxicity: Cytotoxicity Assessment in the Attagene TRANS-FACTORIAL HepG2 Assay (AID 2283584; active = hit-call score of the fitted dose curve at least 0.9, where 1 is the maximum). In a few lines: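 Cells: human HepG2, transiently transfected with MRTU reporter constructs. Exposure 24 h. Readout: XTT, cell number. Baseline/neg ctrl DMSO; loss-of-signal scored.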
A short description of assay [12]: TOX21_p53_BLA_p2_viability: Viability Assessment in the Tox21 HCT-116 p53 Agonism Beta-lactamase Assay, Phase 2 (AID 2283591; active = hit-call score of the fitted dose curve at least 0.9, where 1 is the maximum;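 also: compound exposure lasted 16 h at 37 °C; actives lower the ATP signal meaning cytotoxicity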). An outline of the steps: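 HCT116 p53-bla cells, 4000/well, dosed after 5 h plating (217-fold dilution of DMSO stocks) and incubated 16 h at 37C. Viability taken as cellular ATP by CellTiter-Glo luminescence after 30 min RT; signal loss marks cytotoxicity.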

The target of assay [13] is Cellular tumor antigen p53 (Homo sapiens) (UniProt P04637). Description: TOX21_p53_BLA_p3_ratio: Tox21 HCT-116 p53 Agonism Beta-lactamase Assay, Ratio, Phase 3 (AID 2283596; active = hit-call score of the fitted dose curve at least 0.9, where 1 is the maximum). In a few lines:
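HCT116 p53-bla cells (4000/well) given compound in DMSO (217-fold dilution) after 5 h, incubated 16 h at 37C. CCF4-AM substrate 2 h at room temperature; 460/530 nm emission ratio, gain fitted against DMSO.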

The nature of assay [14]: TOX21_p53_BLA_p4_viability: Viability Assessment in the Tox21 HCT-116 p53 Agonism Beta-lactamase Assay, Phase 4 (AID 2283597; active = hit-call score of the fitted dose curve at least 0.9, where 1 is the maximum;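 also: hits lower the luminescence signal meaning cytotoxicity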). An outline of the steps:
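Cells plated, 5 h pre-incubation; DMSO compounds pinned (217-fold dilution); 16 h, 37C/5% CO2; CCF4-AM 2 h RT; CellTiter-Glo 30 min RT; luminescence read.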

The target in assay [15] is Cellular tumor antigen p53 (Homo sapiens) (UniProt P04637). Description: TOX21_p53_BLA_p5_ratio: Tox21 HCT-116 p53 Agonism Beta-lactamase Assay, Ratio, Phase 5 (AID 2283599; active = hit-call score of the fitted dose curve at least 0.9, where 1 is the maximum). An outline of the steps: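 HCT-116 p53-bla cells (4000/well) plated 5 h, dosed with compound (217-fold DMSO dilution) for 16 h at 37 C; CCF4-AM substrate 2 h at room temperature. Activity is the 460/530 nm emission ratio (405 nm excitation), fitted in gain-of-signal direction versus DMSO.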
Cellular tumor antigen p53 (Homo sapiens), sequence (P04637 whole entry, looked up): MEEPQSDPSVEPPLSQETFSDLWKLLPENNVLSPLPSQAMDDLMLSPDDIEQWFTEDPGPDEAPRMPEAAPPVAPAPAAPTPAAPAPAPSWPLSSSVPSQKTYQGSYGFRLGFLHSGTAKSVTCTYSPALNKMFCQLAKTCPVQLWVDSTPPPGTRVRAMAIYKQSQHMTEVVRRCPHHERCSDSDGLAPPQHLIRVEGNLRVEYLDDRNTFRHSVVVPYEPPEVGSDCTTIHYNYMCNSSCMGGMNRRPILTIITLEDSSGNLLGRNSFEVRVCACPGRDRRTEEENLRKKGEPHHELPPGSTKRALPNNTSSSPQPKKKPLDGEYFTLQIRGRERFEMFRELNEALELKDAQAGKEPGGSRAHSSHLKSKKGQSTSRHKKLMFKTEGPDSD

Assay [16] is described as follows: TOX21_p53_BLA_p3_viability: Viability Assessment in the Tox21 HCT-116 p53 Agonism Beta-lactamase Assay, Phase 3 (AID 2283593; active = hit-call score of the fitted dose curve at least 0.9, where 1 is the maximum;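 also: cells exposed to compound for 16 h before reading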). In a few lines: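 HCT116 cells, 4000/well, dosed 5 h after plating by pin transfer (217-fold dilution from DMSO stock) and incubated 16 h at 37C, 5% CO2. Viability read as ATP luminescence with CellTiter-Glo after 30 min at room temperature.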

Assay [17] is described as follows: TOX21_p53_BLA_p5_viability: Viability Assessment in the Tox21 HCT-116 p53 Agonism Beta-lactamase Assay, Phase 5 (AID 2283600; active = hit-call score of the fitted dose curve at least 0.9, where 1 is the maximum). In a few lines:
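4000 cells/well; 5 h pre-incubation; DMSO compounds pin-transferred, 217-fold dilution; 16 h, 37C/5% CO2; CCF4-AM 2 h RT; CellTiter-Glo 30 min RT; luminescence.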

Read-out in assay [18]: X-box binding protein 1 (XBP1), XBP1 (gene 7494)
Description: LTEA_HepaRG_XBP1: Life Technologies and Expression Analysis (LTEA) Assay for X-box binding protein 1 (XBP1) using HepaRG (AID 2283540). The note with it: mRNA level, 48 h; actives raise or lower the signal. In a few lines: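 Transcript levels of XBP1, measured by qRT-PCR and normalised to three housekeeping genes, were fitted bidirectionally relative to 0.5% DMSO controls. Human HepaRG cells received eight-point half-log dilutions from 100 uM for 48 h.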

Usually AC50 stands for the midpoint of the concentration-response curve, whichever way the signal moves.

Records with an inconclusive call do not appear. More than one record can exist for a structure, and the calls need not agree. Activity calls are given as the source filed them. The calls were made as follows, unless noted: active = hit-call score of the fitted dose curve at least 0.9, where 1 is the maximum; inactive = score below 0.9.

On to `CC1=C(C)S(=O)(=O)CCS1(=O)=O`, for which the AC50 is 88.2 µM (active) in assay [1]; 50 µM (active) in assay [3]; 80 µM (active) in [6]; 50 µM (active) in assay [7]; 282 nM (active) in [9]. The outcome in [2] is “inactive”; in assay [4], “inactive”; with TIMP1, TIMP1 (gene 7076), “inactive”; in assay [5] it was “inactive”; in assay [8] it was “inactive”; in assay [10] it was “inactive”. The result in [11], in assay [12], in assay [13], in assay [14] and in assay [15] was inactive.

`O=C(O)c1[nH]n(-c2ccc(S(=O)(=O)O)cc2)c(=O)c1N=Nc1ccc(S(=O)(=O)O)cc1`: the outcome in assay [1] is “inactive”; in [2] it was “inactive”; in [3], “inactive”; in assay [4], “inactive”; with TIMP1, TIMP1 (gene 7076), “inactive”; in assay [5], “inactive”. In addition, the outcome in assay [6], in [7], in [8], in [9], in [10] and in [16] was inactive. In addition, the outcome in [13], in assay [14], in assay [15] and in assay [17] was inactive. In addition, the values for the AC50 in [13] and in assay [15] were 0.0528 nM (active) and 0.0652 nM (active), respectively.

Turning to `CCCCCCC(CCCCCCCCCCC(=O)OCC(COC(C)=O)OC(C)=O)OC(C)=O` (stereo not given), the outcome in assay [1] is “inactive”; in assay [2], “inactive”; in assay [3], “inactive”; in [4], “inactive”; in the assay with TIMP1, TIMP1 (gene 7076), “inactive”; in assay [5], “inactive”. Further, the call in assay [6], in assay [7], in [8], in [9], in [10] and in assay [11] was inactive. The result in assay [15] and in assay [17] was inactive.

As to `CCOCCOCCO`, the outcome in assay [1] is “inactive”; in assay [2] it was “inactive”; in assay [3], “inactive”; in [4], “inactive”; in the assay with TIMP1, TIMP1 (gene 7076), “inactive”; in assay [5], “inactive”. Besides, the outcome in assay [6], in assay [7], in assay [8], in [9], in assay [18] and in assay [10] was inactive. Besides, the result in assay [11], in [12], in [16], in [13] and in assay [15] was inactive.
